This note sets out measurements from PubChem BioAssay (NCATS).

Inconclusive results are not listed. A number with no mark means an inactive call. Calls of active or inactive are those of the source. Calls come from the whole dose curve; as a rule, active = well fitted curve in the direction sought with a large enough effect; inconclusive = small, poorly fitted or top-dose-only effect, or another doubt; inactive = no such curve, though single readings can be large; an effect the other way counts as inactive or inconclusive.

Test [1] has as its target Rap guanine nucleotide exchange factor 3 (Homo sapiens) (UniProt O95398). Nature of the test: Confirmatory qHTS for antagonist of cAMP-regulated guanine nucleotide exchange factor 3 (EPAC1) (AID 1645880). Note: nearly all actives have a fitted effect of over 55% in size. Note: potency is the fitted concentration of half-maximal effect. The procedure, abridged: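 Released BODIPY-GDP fluoresces less than Rap1-bound BODIPY-GDP; the signal is followed at 480/540 nm at 5-min intervals over 30 min, after 5 min at room temperature. Reactions contain 100 nM EPAC1, 250 nM RAP1B-BODIPY-GDP and 50 uM GDP; results are normalized to ATA and DMSO.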

Test [2] has the same target. Put plainly: Confirmatory qHTS for agonist of cAMP-regulated guanine nucleotide exchange factor 3 (EPAC1) (AID 1645881).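 Note: EPAC1 catalysed release of BODIPY-GDP from Rap1B seen as fluorescence loss; 100% = effect of cAMP agonist control; nearly all actives have a fitted effect of over 75% in size.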
Test [3] has as its target Rap guanine nucleotide exchange factor 4 (Homo sapiens) (UniProt Q8WZA2). Nature of the test: Confirmatory qHTS for agonist of cAMP-regulated guanine nucleotide exchange factor 4 (EPAC2) (AID 1645884).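 Note: nucleotide exchange releases bodipy-GDP from Rap1 and this lowers its fluorescence; % is set by controls: 0 for no effect and ±100 for the full control effect; nearly all actives have a fitted effect of over 65% in size.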
The target is the same in test [4]. Nature of the test: Confirmatory qHTS for antagonist of cAMP-regulated guanine nucleotide exchange factor 4 (EPAC2) (AID 1645885). For activity change, negative = inhibition: % is set by controls: 0 for no effect and ±100 for the full control effect. Note: nearly all actives have a fitted effect of over 25% in size. Note: potency is the fitted concentration of half-maximal effect.
In test [5] the target is Rap guanine nucleotide exchange factor 3 (Homo sapiens) (UniProt O95398). Put plainly: Counterscreen qHTS for antagonist of cAMP-regulated guanine nucleotide exchange factor 3 (EPAC1) (AID 1645888). Note: % of control where 0% means no effect. The gist of the method:
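Rap1B-BODIPY-GDP 250 nM + GDP 50 uM; cpds 7-pt, final 9.74 nM–152 uM (activator mode) or from 7.32 nM upwards (inhibitor mode); RT; FI 480/540 nm at 5 and 30 min, then ± cAMP, reread.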

Sequence of Rap guanine nucleotide exchange factor 3 (Homo sapiens) (O95398 whole entry, looked up): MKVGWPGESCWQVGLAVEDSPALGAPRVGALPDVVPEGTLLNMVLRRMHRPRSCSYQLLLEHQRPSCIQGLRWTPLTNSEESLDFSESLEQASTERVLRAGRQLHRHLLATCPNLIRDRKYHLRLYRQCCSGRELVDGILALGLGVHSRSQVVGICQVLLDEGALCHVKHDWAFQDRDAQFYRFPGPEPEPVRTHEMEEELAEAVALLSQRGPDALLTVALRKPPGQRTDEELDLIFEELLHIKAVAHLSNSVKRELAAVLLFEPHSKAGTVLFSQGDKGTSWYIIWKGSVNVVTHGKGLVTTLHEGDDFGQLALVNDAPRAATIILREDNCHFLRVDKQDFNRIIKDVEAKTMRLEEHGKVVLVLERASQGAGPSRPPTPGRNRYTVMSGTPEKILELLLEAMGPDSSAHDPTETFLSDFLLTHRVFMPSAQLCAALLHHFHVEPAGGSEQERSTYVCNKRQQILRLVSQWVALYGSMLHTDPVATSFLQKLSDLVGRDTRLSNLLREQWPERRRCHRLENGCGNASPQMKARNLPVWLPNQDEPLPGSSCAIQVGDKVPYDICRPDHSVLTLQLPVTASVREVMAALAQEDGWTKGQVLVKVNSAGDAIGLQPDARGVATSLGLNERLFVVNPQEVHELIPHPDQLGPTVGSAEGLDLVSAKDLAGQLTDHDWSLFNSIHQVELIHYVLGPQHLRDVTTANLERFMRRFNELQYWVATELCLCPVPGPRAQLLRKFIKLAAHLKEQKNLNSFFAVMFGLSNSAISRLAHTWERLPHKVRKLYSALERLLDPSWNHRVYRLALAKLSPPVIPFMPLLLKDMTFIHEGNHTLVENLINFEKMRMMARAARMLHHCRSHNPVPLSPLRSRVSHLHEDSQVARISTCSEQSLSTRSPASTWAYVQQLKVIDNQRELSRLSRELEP
Sequence of Rap guanine nucleotide exchange factor 4 (Homo sapiens) (Q8WZA2 whole entry, looked up): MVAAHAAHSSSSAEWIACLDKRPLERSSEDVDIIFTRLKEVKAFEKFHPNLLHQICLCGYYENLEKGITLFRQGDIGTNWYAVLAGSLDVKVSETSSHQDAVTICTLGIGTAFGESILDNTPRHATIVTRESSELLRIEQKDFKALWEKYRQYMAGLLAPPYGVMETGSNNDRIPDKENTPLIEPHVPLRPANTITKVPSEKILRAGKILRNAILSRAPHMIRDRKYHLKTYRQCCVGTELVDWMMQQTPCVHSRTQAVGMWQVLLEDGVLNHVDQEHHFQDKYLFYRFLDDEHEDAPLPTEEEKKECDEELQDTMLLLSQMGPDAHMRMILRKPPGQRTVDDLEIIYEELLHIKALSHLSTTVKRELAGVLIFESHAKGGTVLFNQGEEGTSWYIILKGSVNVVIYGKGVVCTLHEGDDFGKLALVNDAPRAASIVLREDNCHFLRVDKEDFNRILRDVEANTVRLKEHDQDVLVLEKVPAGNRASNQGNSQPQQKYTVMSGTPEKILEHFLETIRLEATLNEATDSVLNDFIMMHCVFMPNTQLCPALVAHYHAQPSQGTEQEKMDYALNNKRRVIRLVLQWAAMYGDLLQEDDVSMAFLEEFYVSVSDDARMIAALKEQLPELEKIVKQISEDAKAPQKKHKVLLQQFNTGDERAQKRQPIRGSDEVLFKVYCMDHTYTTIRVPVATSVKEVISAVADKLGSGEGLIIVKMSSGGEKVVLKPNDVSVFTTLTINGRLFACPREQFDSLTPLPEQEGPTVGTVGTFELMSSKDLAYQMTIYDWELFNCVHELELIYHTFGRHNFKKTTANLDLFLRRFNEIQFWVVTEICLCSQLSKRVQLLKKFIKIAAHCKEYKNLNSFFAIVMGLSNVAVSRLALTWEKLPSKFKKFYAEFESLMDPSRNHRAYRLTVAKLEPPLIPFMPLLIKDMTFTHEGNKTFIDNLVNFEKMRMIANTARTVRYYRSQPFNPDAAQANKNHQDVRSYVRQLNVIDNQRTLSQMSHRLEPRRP

Take `CC(C(=O)NC1CC(C)(C)NC(C)(C)C1)c1ccc([N+](=O)[O-])cc1` (stereo not given): the Potency result in test [1], in test [2], in test [3], in test [4] and in test [5] was “inactive” in each case.

Take `O=C(O)c1[nH]c2ccccc2c1C(c1cc(Br)ccc1O)c1c(C(=O)O)[nH]c2ccccc12`: the Potency in test [1] is 39.8 µM (active). The Potency entry in test [2] and in test [4] was “inactive” each time. Moreover, the activation in test [3] is 11.5% [at 17.1 µM, percent relative to cAMP agonist control]. Moreover, the activity change, negative = inhibition in test [5] is -16.3% [at 30.8 µM].

Regarding `COc1cccc(CN2C(=O)C3(SCC(=O)N3c3ccc(F)cc3)c3ccccc32)c1` (stereo not given), the Potency entry in test [1], in test [2], in test [3], in test [4] and in test [5] was “inactive” throughout.

For `Cc1ccc(C)c(S(=O)(=O)N2CCN(C(=O)CCCc3c[nH]c4ccccc34)CC2)c1`, the Potency entry in test [1], in test [2] and in test [4] was “inactive” throughout. For the same compound, the activation in test [3] was 2.96% [at 17.1 µM, percent relative to cAMP agonist control]. Also, the activity change, negative = inhibition in test [5] was -6.79% [at 30.8 µM].

For `CCC(C(=O)OCC(=O)Nc1cc(C)ccc1OC)c1ccccc1` (stereo not given), the Potency entry in test [1], in test [2] and in test [4] was “inactive” in each case. In addition, the activation in test [3] is 3.82% [at 17.1 µM, percent relative to cAMP agonist control]. Moreover, the activity change, negative = inhibition in test [5] was -13% [at 30.8 µM].

Regarding `COc1ccc(S(=O)(=O)N2C(=O)/C(=C3\SC(N)=NC3=O)c3ccccc32)cc1`, the Potency result in test [1], in test [2], in test [3], in test [4] and in test [5] was “inactive” in each case.

As to `Cc1cc(Nc2cccc(C(F)(F)F)c2)nc2ccc(NC(=O)c3ccc(N(C)C)cc3)cc12`, the Potency entry in test [1], in test [2], in test [3], in test [4] and in test [5] was “inactive” in each case.

`C=CCn1c(NC(=O)c2ccccc2Cl)c(C#N)c2nc3ccccc3nc21`: the Potency in test [1] is 35.5 µM (active); in test [4] it was 3.01 µM (active). For the same compound, in test [2], the Potency result was “inactive”. Moreover, the activation in test [3] was -3.42% [at 17.1 µM, percent relative to cAMP agonist control]. In addition, the activity change, negative = inhibition in test [5] was -7.8% [at 30.8 µM].

For `COC(=O)c1cc2sccc2n1Cc1c(C)cc(C)cc1C`, the Potency result in test [1], in test [2], in test [3], in test [4] and in test [5] was “inactive” throughout.

On to `COc1ccc(OC)c(-c2nc3c(C#N)c[nH]n3c2NC2CCCCC2)c1`, for which the Potency entry in test [1], in test [2], in test [3] and in test [5] was “inactive” in each case. The outcome in test [4] was “inactive [at 12.7 µM]”.

In the case of `CC(SC1=NCCN1S(=O)(=O)c1ccc(F)cc1)c1ccccc1` (stereo not given), the Potency entry in test [1], in test [2], in test [3] and in test [5] was “inactive” each time. Besides, the Potency in test [4] was 12 µM (active).

Regarding `c1ccc(-c2nnc3sc(CN4CCC5(CC4)OCCO5)cn23)cc1`, the Potency result in test [1], in test [2], in test [3], in test [4] and in test [5] was “inactive” throughout.

Consider `C[C@@H]1CN([C@@H](C)CO)S(=O)(=O)c2ccc(Br)cc2O[C@H]1CN(C)Cc1ccccc1F`, for which the Potency result in test [1], in test [2], in test [3], in test [4] and in test [5] was “inactive” throughout.

On to `COc1ccc(S(=O)(=O)N2CCC[C@H]2C(=O)N2CCC[C@H]2C(=O)NCc2ccccc2)cc1C`, for which the Potency result in test [1], in test [2] and in test [4] was “inactive” each time. In addition, in test [3], the activation was 4.41% [at 17.1 µM, percent relative to cAMP agonist control]. Also, the activity change, negative = inhibition in test [5] is -5.32% [at 30.8 µM].

`Cc1c(C(=O)NCCO)sc2nc3n(c(=O)c12)CCC3`: the Potency entry in test [1], in test [2], in test [3], in test [4] and in test [5] was “inactive” each time.

Take `COc1ccc([N+](=O)[O-])cc1NC(=S)Nc1ccccc1`: the Potency entry in test [1], in test [2], in test [3], in test [4] and in test [5] was “inactive” in each case.

Regarding `CCOc1ccc2nc(NC(=O)CSc3nc(-c4ccccc4)c(C#N)c(=O)[nH]3)sc2c1`, the Potency in test [1] is 56.2 µM (active). Further, the Potency result in test [2] and in test [4] was “inactive” in each case. For the same compound, the activation in test [3] is 2.22% [at 17.1 µM, percent relative to cAMP agonist control]. Further, the activity change, negative = inhibition in test [5] is -3.89% [at 30.8 µM].

On to `O=C1/C(=C/C=C/c2ccco2)SC(=S)N1NS(=O)(=O)c1ccccc1`, for which, in test [1], the Potency was 5.62 µM (active). Also, the Potency entry in test [2] and in test [4] was “inactive” each time. Further, the activation in test [3] was 11.3% [at 17.1 µM, percent relative to cAMP agonist control]. Also, the activity change, negative = inhibition in test [5] is 17.5% [at 30.8 µM].

As to `CCNC(=O)COc1ccc(/C=C2\COc3ccccc3C2=O)cc1OC`, the Potency result in test [1], in test [2] and in test [4] was “inactive” throughout. Moreover, the activation in test [3] was 4.45% [at 17.1 µM, percent relative to cAMP agonist control]. For the same compound, in test [5], the activity change, negative = inhibition was 0.373% [at 30.8 µM].

`O=C1N=c2ccccc2=C1c1sc(Nc2ccc(O)cc2)nc1O`: the Potency in test [1] was 30.1 µM (active). The Potency result in test [2], in test [3], in test [4] and in test [5] was “inactive” in each case.

For `CCSc1nnc(NC(=O)C2CCN(S(=O)(=O)c3ccccc3C(F)(F)F)CC2)s1`, the Potency result in test [1], in test [2], in test [3], in test [4] and in test [5] was “inactive” each time.

On to `Cc1ccc(S(=O)(=O)N2[C@@H](c3ccc(Br)cc3)C(C(=O)O)=CC[C@H]2c2ccc(C(C)C)cc2)cc1`, for which, in test [1], the Potency was 16.9 µM (active). In addition, the Potency result in test [2], in test [3], in test [4] and in test [5] was “inactive” in each case.

For `Fc1ccc(-c2noc3ncnc(N4CCN(c5ccccc5)CC4)c23)cc1`, the Potency result in test [1], in test [2], in test [3], in test [4] and in test [5] was “inactive” throughout.
